The values that follow come from the supplement of paper PMC9135407.

Structures are written as SMILES. Several values for one entry are separate records, joined by “and”; a condition that tells them apart may be missing. Equal entries are not always repeated. Structures can show the parent of a compound that is named as a salt. Hit rate of the full screen: of about 5,800 compounds, about 620 (11%) showed activity. Many of the other results were omitted from the sample, so actives are more common in it than they were. Unmarked numbers belong to inactive results.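 How the source made its calls: active = score above a cut-off or among the top three wells of a plate; in these data no inactive exceeds 0.85.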

For this assay, the system named is primary human hepatic stellate cells (donor 1). Nature of the assay: scaled lipid accumulation score (0 = DMSO-like, 1 = nortriptyline-like); higher = stronger HSC inactivation (lipid re-accumulation), active = hit call of the paper. Conditions: 48 h.
[1] abbreviates: library stock concentration: 10 mM.
Where [2] appears, read: library stock concentration: 1 mM.
The mark [3] stands for this setting: library stock concentration: 3.33 mM.
The mark [4] stands for this setting: library stock concentration: 80 uM.
[5] abbreviates: library stock concentration: 400 uM.
Setting [6] is: library stock concentration: 2 mM.
Where [7] appears, read: library stock concentration: 5.3 mM.

For the molecule `COC(=O)C(N)Cc1ccc(Cl)cc1` (racemic) [DL-p-Chlorophenylalanine methyl ester hydrochloride], the “scaled lipid accumulation score” value under setting [1] is not above 0.
For the molecule `CCCCCCCC/C=C\CCCCCCCC(=O)OC[C@@H](O)COP(=O)(O)O` [1-Oleoyl Lysophosphatidic Acid (sodium salt)], the “scaled lipid accumulation score” value under setting [2] is not above 0.
Take `CCCCCCCC/C=C\CCCCCCCC(=O)OC[C@@H](O)COP(=O)(O)O` [1-Oleoyl Lysophosphatidic Acid]: the “scaled lipid accumulation score” value under setting [2] was not above 0.
On the same count and under the same terms, then `CCCCCCCCCCOc1ccc(OCC(=O)Cn2cc(C(=O)OC)c3cc(C(=O)O)ccc32)cc1`, with not above 0; and `CCCCCCC(Sc1nc(Cl)cc(NCc2ccc(-c3ccccc3)cc2)n1)C(=O)O` (stereo unspecified), with not above 0; and `CCCCCC(=O)CCC1C(=O)C=CC1C/C=C\CCCC(=O)O` (stereo unspecified) [13,14-dihydro-15-keto Prostaglandin J2], with not above 0.
Still for that read-out and setting: then `CCCCC[C@H](O)/C=C/[C@H]1OC(O)C[C@H](O)[C@@H]1C/C=C\CCCC(=O)O` (stereo partly specified) [Thromboxane B2], with not above 0.
Consider `CC(C)CCN1C(=O)N(CCN(C)C)C(=O)C12CCN(Cc1cn(C)c3ccccc13)CC2`, for which, under setting [1], the “scaled lipid accumulation score” value is 0.692 (active).
As for `C[C@@H]1[C@H](O)[C@@H](C)/C=C/C=C/C=C/C=C/C=C/C=C/C=C/[C@H](O[C@@H]2O[C@H](C)[C@@H](O)[C@H](N)[C@@H]2O)C[C@@H]2O[C@](O)(C[C@@H](O)C[C@@H](O)[C@H](O)CC[C@@H](O)C[C@@H](O)CC(=O)O[C@H]1C)C[C@H](O)[C@H]2C(=O)O` [Amphotericin b], under setting [1], the “scaled lipid accumulation score” value is not above 0.
With `C[C@@H]1[C@H](O)[C@@H](C)/C=C/C=C/C=C/C=C/C=C/C=C/C=C/[C@H](O[C@@H]2O[C@H](C)[C@@H](O)[C@H](N)[C@@H]2O)C[C@@H]2O[C@](O)(C[C@@H](O)C[C@@H](O)[C@H](O)CC[C@@H](O)C[C@@H](O)CC(=O)O[C@H]1C)C[C@H](O)[C@H]2C(=O)O` [Amphotericin B], the “scaled lipid accumulation score” value is 0.003. The “scaled lipid accumulation score” value under setting [3] is 0.002. Under setting [1], the “scaled lipid accumulation score” value was not above 0.
On to `S=C(Nc1ccccc1)Nc1nccs1` [1-Phenyl-3-(2-thiazolyl)-2-thiourea], for which the “scaled lipid accumulation score” value under setting [1] is not above -0.055.
In the case of `COc1cccc(Nc2c(C(N)=O)cnc3c(C)cc(S(=O)(=O)c4cccc(C(=O)N(C)C)c4)cc23)c1`, the “scaled lipid accumulation score” value is not above 0 under setting [3] and not above 0 under setting [1].
Take `CCCCCC(O)C=CC1C(O)CC(=O)C1CCCCCCC(=O)O` (stereo unspecified) [8-iso Prostaglandin E1]: the “scaled lipid accumulation score” value under setting [2] is not above 0.
On the same count and under the same terms, then `CCCCCC(O)C=CC1C(O)CC(=O)C1CCCCCCC(=O)O` [15(R)-Prostaglandin E1], with not above 0.
As to `COc1cc(C)c(Sc2cnc(NC(=O)c3ccc(CNC(C)C(C)(C)C)cc3)s2)cc1C(=O)N1CCN(C(C)=O)CC1` (stereo unspecified), the “scaled lipid accumulation score” value is not above -0.009 under setting [4], not above -0.009 under setting [5], 0.095 under setting [6] and 0.769 under setting [1].
`COc1cc(C)c(Sc2cnc(NC(=O)c3ccc(CNC(C)C(C)C)cc3)s2)cc1C(=O)N1CCN(C(C)=O)CC1` (stereo unspecified) [listing 1 of 2 here]: the “scaled lipid accumulation score” value was 0.006 under setting [4], not above 0 under setting [5] and 0.398 under setting [6].
Regarding `COc1cc(C)c(Sc2cnc(NC(=O)c3ccc(CNC(C)C(C)C)cc3)s2)cc1C(=O)N1CCN(C(C)=O)CC1` (stereo unspecified) [listing 2 of 2 here], under setting [1], the “scaled lipid accumulation score” value is 0.891 (active).
Turning to `CC(C(O)c1ccc(O)cc1)N1CCC(Cc2ccccc2)CC1` (stereo unspecified) [Ifenprodil tartrate], the “scaled lipid accumulation score” value is 0.252.
Take `C[C@@H](CN1CCC(Cc2ccccc2)CC1)[C@@H](O)c1ccc(O)cc1` [Ro 25-6981 maleate]: under setting [1], the “scaled lipid accumulation score” value is 0.284.
For the molecule `C[C@@H](CN1CCC(Cc2ccccc2)CC1)[C@@H](O)c1ccc(O)cc1` [Ro 25-6981 hydrochloride], the “scaled lipid accumulation score” value under setting [1] is not above 0.
For the molecule `CC(C(O)c1ccc(O)cc1)N1CCC(Cc2ccccc2)CC1` (stereo unspecified) [Ifenprodil], the “scaled lipid accumulation score” value by setting is: (library stock concentration: 6.1 mM) 0.223; (library stock concentration: 9.6 mM) 0.096.
Take `CC(C(O)c1ccc(O)cc1)N1CCC(Cc2ccccc2)CC1.CC(C(O)c1ccc(O)cc1)N1CCC(Cc2ccccc2)CC1.O=C(O)C(O)C(O)C(=O)O` (stereo unspecified) [Ifenprodil tartrate]: the “scaled lipid accumulation score” value under setting [1] is 1.11 (active).
`CC(C(O)c1ccc(O)cc1)N1CCC(Cc2ccccc2)CC1` (stereo unspecified) [Ifenprodil hemitartrate]: the “scaled lipid accumulation score” value under setting [1] was 0.45.
In the case of `CC(C(O)c1ccc(O)cc1)N1CCC(Cc2ccccc2)CC1` (stereo unspecified) [Ifenprodil Tartrate], the “scaled lipid accumulation score” value reads like this: under setting [3], not above 0; under setting [1], 0.077.
On to `Nc1nc(=S)c2ncn([C@@H]3O[C@H](CO)[C@@H](O)[C@H]3O)c2[nH]1` [Thioguanosine], for which the “scaled lipid accumulation score” value was 0.076.
Take `CCCCC[C@H](O)/C=C/[C@@H]1[C@H](CCCCCCC(=O)O)[C@@H](O)C[C@H]1O` [8-iso Prostaglandin F1.alpha.]: under setting [2], the “scaled lipid accumulation score” value was not above 0.
Same read-out and setting: then `CCCCC/C=C\C/C=C\C/C=C\CCCCC(=O)O` [.gamma.-Linolenic Acid], with 0.011; and `CCCCC/C=C\C/C=C\C/C=C\CCCCC(=O)O` [Gamma-linolenic acid (18:3 n-6)], with 0.024.
`OC(CCCN1CCCCC1)(c1ccccc1)c1ccccc1` [Diphenidol hydrochloride]: the “scaled lipid accumulation score” value is 0.315.
In the case of `Cl.Clc1ccc(CCCOCCCN2CCCCC2)cc1`, the “scaled lipid accumulation score” value under setting [1] was 1.05 (active).
For `OCCOCCN1CCN(C(c2ccccc2)c2ccc(Cl)cc2)CC1` (stereo unspecified) [Hydroxyzine pamoate], the “scaled lipid accumulation score” value (library stock concentration: 2.6 mM) is 0.044 and the “scaled lipid accumulation score” value under setting [1] is 0.142.
With `OCCOCCN1CCN(C(c2ccccc2)c2ccc(Cl)cc2)CC1` (stereo unspecified) [Hydroxyzine 2HCl], the “scaled lipid accumulation score” value by setting is: under setting [3], 0.1; under setting [1], 0.631.
Take `OCCOCCN1CCN(C(c2ccccc2)c2ccc(Cl)cc2)CC1` (stereo unspecified) [Hydroxyzine dihydrochloride]: the “scaled lipid accumulation score” value is 0.453.
Turning to `OC(CCCN1CCCCC1)(c1ccccc1)c1ccccc1` [Diphenidol HCl], the “scaled lipid accumulation score” value reads like this: under setting [3], not above 0; under setting [1], 0.007.
Consider `CCCCC[C@H](O)/C=C/[C@@H]1[C@@H](C/C=C\CCCC(=O)NCCO)[C@@H](O)C[C@H]1O` [Prostaglandin F2.alpha. Ethanolamide], for which the “scaled lipid accumulation score” value under setting [2] is not above 0.
`Nc1ncnc2c1ncn2[C@@H]1O[C@H](CO)C[C@@H]1O` [3'-deoxydenosine]: the “scaled lipid accumulation score” value under setting [1] was not above 0.
In the case of `CC(C)(C)NCC(O)c1ccc(O)c(CO)c1` (racemic) [Albuterol (+/-)], the “scaled lipid accumulation score” value under setting [1] was 0.068.
The same measure, in the same setting: the value for `CO/N=C(\C(=O)N[C@@H]1C(=O)N2C(C(=O)O)=C(CSc3nnnn3C)CS[C@H]12)c1csc(N)n1` was not above 0.
Turning to `CC(C)=CCCC(C)(OC1OC(COC2OCC(O)C(O)C2O)C(O)C(O)C1O)C1CCC2(C)C1C(O)CC1C3(C)CCC(OC4OC(CO)C(O)C(O)C4O)C(C)(C)C3CCC12C` (stereo unspecified) [Gynostemma Extract], the “scaled lipid accumulation score” value under setting [3] was 0.01 and the “scaled lipid accumulation score” value under setting [1] is not above 0.
Take `O=C(CCCN1CCC(O)(c2ccc(Cl)cc2)CC1)c1ccc(F)cc1` [Haloperidol hydrochloride]: under setting [1], the “scaled lipid accumulation score” value was 0.78.
`O=C(CCCN1CCC(O)(c2ccc(Cl)cc2)CC1)c1ccc(F)cc1` [Haloperidol HCl]: the “scaled lipid accumulation score” value under setting [7] is 0.419.
For `O=C(CCCN1CCC(O)(c2cccc(C(F)(F)F)c2)CC1)c1ccc(F)cc1` [Trifluperidol 2HCl], the “scaled lipid accumulation score” value (library stock concentration: 4.9 mM) was 0.327.
With `O=C(CCCN1CCC(O)(c2ccc(Br)cc2)CC1)c1ccc(F)cc1` [Bromperidol], the “scaled lipid accumulation score” value was 0.632. Moreover, where the note is “library stock concentration: 4.8 mM”, the “scaled lipid accumulation score” value is 0.429.
`O=C(CCCN1CCC(O)(c2ccc(Cl)cc2)CC1)c1ccc(F)cc1` [Haloperidol] [listing 1 of 2 here]: under setting [1], the “scaled lipid accumulation score” value is 1.12 (active).
Regarding `O=C(CCCN1CCC(O)(c2ccc(Cl)cc2)CC1)c1ccc(F)cc1` [Haloperidol] [listing 2 of 2 here], the “scaled lipid accumulation score” value was 0.589. Moreover, the “scaled lipid accumulation score” value under setting [3] is 0.302. The “scaled lipid accumulation score” value under setting [7] is 0.447. Under setting [1], the “scaled lipid accumulation score” value was 0.787 and 0.814 and 0.297.
Regarding `NC(=O)C1(N2CCCCC2)CCN(CCCC(=O)c2ccc(F)cc2)CC1`, the “scaled lipid accumulation score” value under setting [1] is not above 0.
Still for that read-out and setting: then `Cl.O=C(CCCN1CCC(O)(c2cccc(C(F)(F)F)c2)CC1)c1ccc(F)cc1` [Trifluperidol hydrochloride], with 0.88 (active).
As to `COc1ccc(C2(CNC(=O)c3ccc(NC(=O)c4ccco4)cc3)CCOCC2)cc1`, the “scaled lipid accumulation score” value by setting is: under setting [4], not above 0; under setting [5], not above 0; under setting [6], not above 0; under setting [1], not above 0.
As to `CCCCC[C@H](O)/C=C/[C@@H]1[C@@H](C/C=C\CCCCO)[C@@H](O)C[C@H]1O` [Prostaglandin F2.alpha. Alcohol], the “scaled lipid accumulation score” value under setting [2] is not above 0.
Take `CCCn1c(=O)c2[nH]c(-c3ccc(S(=O)(=O)O)cc3)nc2n(CCC)c1=O` [1,3-Dipropyl-8-p-sulfophenylxanthine]: the “scaled lipid accumulation score” value under setting [1] was 0.108.
Turning to `CC1=C(C(=O)OC(C)C)C(c2cccc([N+](=O)[O-])c2)C(C(=O)OC2CN(C(c3ccccc3)c3ccccc3)C2)=C(N)N1` (stereo unspecified) [Azelnidipine], the “scaled lipid accumulation score” value reads like this: under setting [3], 0.061; under setting [1], 0.189.
In the case of `O=C(CCC/C=C\C[C@@H]1[C@@H](/C=C/[C@@H](O)CCc2ccccc2)[C@H](O)C[C@@H]1O)NC(CO)CO` [17-phenyl trinor Prostaglandin F2.alpha. serinol amide], the “scaled lipid accumulation score” value under setting [2] was 0.062.
With `COc1ccc(NC(=O)c2cc(OCCCN(C)C)nn2Cc2ccccc2)cc1.Cl` [CFM 1571 hydrochloride], the “scaled lipid accumulation score” value under setting [1] is 1.11 (active).
In the case of `COc1cc(NC(=O)c2ccccn2)ccc1Cl`, the “scaled lipid accumulation score” value runs as follows: under setting [3], not above 0; under setting [1], not above 0.
With `COCCOc1nc(-c2ccc(Cl)c(Cl)c2)n(-c2ccc(NC(=O)CCl)cc2)n1` [MI-2 (MALT1 inhibitor)], the “scaled lipid accumulation score” value was 0.584 under setting [3] and 0.62 under setting [1].
`O=C(O)CCC/C=C\CC1C(O)CC(O)C1/C=C/C(O)COc1cccc(Cl)c1` (stereo unspecified): the “scaled lipid accumulation score” value under setting [1] is not above -0.001.
For the molecule `O=C(O)CCC/C=C\CC1C(O)CC(O)C1/C=C/C(O)COc1cccc(Cl)c1` (stereo unspecified) [Cloprostenol], the “scaled lipid accumulation score” value under setting [2] is not above -0.021.
